Results filed as inconclusive are left out. The source made the active and inactive calls. Calls come from the whole dose curve; as a rule, active = well fitted cell-killing curve with a large enough effect in the repeat runs; inconclusive = weak or mixed curves, or effect the other way; inactive = flat fitted curve, though single readings scatter.
Test: qHTS assay for small molecule antagonists of the retinoid-related orphan receptor gamma (ROR-gamma) signaling pathway - cell viability counter screen (AID 720652);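 note: compound exposure lasted 16 hr before ATP read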
Conditions: RORgamma reporter cell line viability counter screen; series mostly up to 92.2 µM
Source text: National Center for Advancing Translational Sciences [NCATS]
NIH Chemical Genomics Center [NCGC]
National Institutes of Environmental Health Sciences [NIEHS]
National Toxicology Program [NTP]
Nuclear steroid hormone receptors are involved in many biological processes including inflammatory responses, cell proliferation, and apoptosis. Environmental factors or compounds disrupting these nuclear receptor pathways and gene expression may promote susceptibility to immunotoxicants and autoimmune diseases. One important group of these expression factors are the retinoid-related orphan receptors. To assess compounds that may interfere with the retinoid-related orphan receptor gamma (ROR-gamma) transcription factor, a cell-based luciferase assay was used.
The CHO cell-based assay utilizes a TET-inducible ROR expression factor and ROR response element-LUC reporter gene. Reporter activity was induced using doxycycline and measured after 16hr incubation. Luminescence was read using Viewlux (PerkinElmer), where a decrease in reporter activity would show a decrease in luminescence. The cytotoxicity of the compounds against ROR response-Luc reporter gene cell line was quantified by measuring the intracellular ATP content.
1,000 cells in 4 uL/well were dispensed into white wall/solid bottom 1536-well plates using a Multidrop Combi (Thermo Scientific) dispenser. Following incubation at 37 C and 5% CO2 for 5 hr, 23 nL compound or DMSO vehicle were transferred by a pin tool, then the plates were treated with 1 ul doxycycline to induce reporter gene activity. After 16 hr incubation at 37 C and 5% CO2, 5 uL/well of CellTiter-Glo reagent (Promega) was then added to each plate using a Flying Reagent Dispenser and incubated at room temperature for 30 min. The luminescence intensity was quantified on a ViewLux plate reader (PerkinElmer).

With `CC(=O)/C=C/c1ccccc1` as the molecule, how does the outcome read?
The outcome was “inactive”.

Which outcome does the source give for `CC(C)(c1ccc(OCC2CO2)cc1)c1ccc(OCC2CO2)cc1` (stereo not drawn) here?
Its outcome is “inactive”.

Which outcome does the source give for `c1ccc2c(c1)-c1cccc3cccc-2c13` here?
The outcome was “inactive”.

With `Oc1c(Cl)c(Cl)c(Cl)c(Cl)c1Cl` as the molecule, how does the outcome read?
Its outcome is “inactive”.

For `COC(=O)c1ccccc1C(=O)OC`, which outcome is on record?
Its outcome is “inactive”.

With `COC1=CC(=O)OC(CCc2ccc3c(c2)OCO3)C1` (stereo not drawn) as the molecule, how does the outcome read?
Its outcome is “inactive”.

Which outcome does the source give for `c1ccc(Nc2ccc3ccccc3c2)cc1` here?
The outcome was “inactive”.

For `CCOC(=O)c1ccccc1N`, which outcome is on record?
The outcome was “inactive”.

For `Oc1ccccc1Cl`, which outcome is on record?
The outcome was “inactive”.

Which outcome does the source give for `CCOc1cc(C=O)ccc1O` here?
Its outcome is “inactive”.

Which outcome does the source give for `CC(C)COC(=O)c1ccccc1C(=O)OCC(C)C` here?
The outcome was “inactive”.

For `Cc1ccccc1O`, which outcome is on record?
Its outcome is “inactive”.

For `O=Cc1ccccc1`, which outcome is on record?
Its outcome is “inactive”.

Reference: PubChem BioAssay (NCATS)
